From PubChem
VHR inh abs = VHR1 phosphatase inhibitors, primary screen, biochemical, absorbance, uHTS | Dual specificity protein phosphatase 3 (Homo sapiens), P51452 | inhibition, % at 13.3 µM | recombinant VHR phosphatase, pNPP absorbance | 290,000 compounds, 0.52% hits; in the data active = inhibition above about 50%
Target sequence (P51452 whole entry, looked up): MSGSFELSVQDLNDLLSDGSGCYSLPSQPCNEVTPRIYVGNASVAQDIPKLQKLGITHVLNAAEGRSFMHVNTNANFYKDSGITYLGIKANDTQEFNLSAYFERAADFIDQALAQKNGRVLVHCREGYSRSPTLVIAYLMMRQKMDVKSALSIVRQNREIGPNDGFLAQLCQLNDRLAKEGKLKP
SARS 3CLpro inh = SARS-CoV 3CLpro protease inhibitors, primary screen, biochemical, quenched FRET | Replicase polyprotein 1ab (Severe acute respiratory syndrome coronavirus), P0C6X7 | recombinant SARS-CoV 3CLpro, quenched FRET peptide cleavage | inhibition, % at 6 µM | 290,000 compounds, 0.14% hits; in the data active = inhibition above about 12%
MazF activator = activators of E. coli MazEF toxin-antitoxin RNase, primary screen, biochemical, fluorescence, uHTS | activation, % at 20 µM | 350,000 compounds, 0.32% hits | FAM/BHQ RNA-DNA oligo cleavage fluorescence, 5 h | Endoribonuclease toxin MazF (Escherichia coli (strain K12)), P0AE70; in the data active = activation above about 50%
Target sequence (P0AE70 whole entry, looked up): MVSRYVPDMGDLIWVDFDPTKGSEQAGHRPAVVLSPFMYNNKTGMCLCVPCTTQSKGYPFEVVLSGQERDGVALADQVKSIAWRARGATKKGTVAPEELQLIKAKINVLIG
CCHF vOTU inh = CCHFV vOTU protease inhibitors, primary screen, biochemical, Pep-AMC substrate, fluorescence. Crimean-Congo hemorrhagic fever virus L polyprotein viral ovarian tumor (vOTU) protease …. inhibition, % at 11.5 µM. 370,000 compounds, 0.55% hits. AID 651958, 2012; in the data active = inhibition above about 30%
BJeLR lethal = MLPCN primary cell-based screen for lethality selective to Ras in HRASV12 cells; BJeLR (HRASV12) viability, CellTiter-Glo ATP luminescence, 48 h; inhibition, % (no concentration beside the values); 300,000 compounds, 0.17% hits; AID 1554, 2009; in the data active = inhibition above about 50%
Numbers stand for hits; n = inactive; x = no result shown. Only some compounds are listed: those with a hit (about 1.4% of all), similar ones and a draw of the others.

SMILES	VHR inh abs	SARS 3CLpro inh	MazF activator	CCHF vOTU inh	BJeLR lethal
CCC(=O)N1CCCC1(C)C(=O)Nc1ccc(OC(F)F)cc1 (stereo not drawn)	x	x	x	n	x
O=C(NCCCc1ccccc1)OC1CC2CC1[C@H]1CCCCN1[C@H]2Cc1ccccc1 (stereo partly drawn)	x	x	x	n	x
COC1CCN(C(=O)c2ccc(OC3CCN(CCc4ccccc4)CC3)cc2)CC1	n	n	n	n	n
CC(=O)CC[C@@H]1CC[C@]2(CCCN(C(=O)C(C)(C)C)C2)O1	x	x	x	n	x
COC(=O)c1[nH]c2ccc(Cl)cc2c1NC(=O)c1ccccc1[N+](=O)[O-]	n	n	n	n	n
CCN1/C(=C/c2ccc3cc(C)cc(C)c3[n+]2CC)Sc2cc(C)ccc21	n	n	n	n	x
CCOCCC(=O)Nc1cc(Cl)ccc1OC	n	n	n	n	n
COc1ccc(C(=O)NN(C)c2nc(C(F)(F)F)nc3ccccc23)cc1	n	n	n	n	60
O=C1CSC(=S)N1N=Cc1c(O)ccc2ccccc12	x	x	590	n	x
CN1C(=O)c2cc(NC(=O)C3CC3)ccc2OC[C@H]2O[C@@H](CC(=O)NC3CCC3)CC[C@@H]21	x	x	x	n	x
Cc1ccsc1/C=N/NC(=O)c1nnn(-c2nonc2N)c1C	56	n	n	n	n
COc1cc(C)ccc1OCc1cc(C(=O)N(Cc2nccn2C)C(C)C)no1	52	n	n	n	n
CN(C)[C@@H]1C(=O)C(C(=O)NCN2CCCC2)=C(O)[C@@]2(O)C(=O)C3=C(O)c4c(O)cccc4[C@@](C)(O)C3CC12 (stereo partly drawn)	66	n	x	x	x
CCn1c(/C=C/c2c[nH]c3ccccc23)nc2ccccc2c1=O	n	n	n	n	n
COC(=O)[C@]12C[C@H](CC(=O)N3CCN(C(=O)c4ccco4)CC3)C(=O)N(Cc3cccc4ccccc34)C1=C[C@H](C(C)C)O[C@@H]2C1CC1	x	x	x	n	x
COc1cccc(N2CCN(C(=O)c3ccc(CS(=O)c4ccc(C)cc4)o3)CC2)c1 (stereo not drawn)	n	n	n	n	52
O=C(O)c1[nH]c2ccccc2c1C(c1ccccc1)c1c(C(=O)O)[nH]c2ccccc12	n	n	n	n	n
CCOC(=O)C1=c2s/c(=C\c3cccnc3)c(=O)n2C(N)=C(C(=O)OC)C1c1cccnc1 (stereo not drawn)	52	n	n	n	n
CC(C)c1ccc(C2C3=C(COC3=O)Nc3cc4c(cc32)OCO4)cc1 (stereo not drawn)	n	n	n	n	58
Fc1ccc(-c2n[nH]c(=S)n2N=Cc2ccc(OCc3ccccc3)cc2)cc1	x	x	x	n	x
COC(=O)[C@H](C(C)C)N(CCc1cn(CC2CCCCC2)nn1)S(=O)(=O)c1ccc(F)cc1Br	x	x	x	n	x
O=C(c1ccc(OC2CCN(CCc3ccccc3)CC2)cc1)N1CCC(CO)CC1	51	n	n	n	n
CCC(C)C(N)C1=NC(C(=O)N[C@@H](CC(C)C)C(=O)N[C@H](CCC(=O)O)C(=O)N[C@H](C(=O)N[C@H]2CCCCNC(=O)[C@H](CC(N)=O)NC(=O)[C@@H](CC(=O)O)NC(=O)[C@H](Cc3cnc[nH]3)NC(=O)[C@@H](Cc3ccccc3)NC(=O)[C@H]([C@@H](C)CC)NC(=O)[C@@H](CCCN)NC2=O)[C@@H](C)CC)CS1 (stereo partly drawn)	x	x	387	n	x
O=C(Nc1cccc(Cl)c1)c1ccc(NCC2CCCO2)c([N+](=O)[O-])c1 (stereo not drawn)	n	n	67	n	n
O=[N+]([O-])c1ccc(Nc2ccccc2O)c2nonc12	n	n	232	n	n
SMILES	VHR inh abs	SARS 3CLpro inh	MazF activator	CCHF vOTU inh	BJeLR lethal
COc1cc(C2C(C#N)=C(N)Oc3cc(N(C)C)ccc32)cc2c1OCO2 (stereo not drawn)	n	n	64	n	n
CCSc1nnc(N2C(=O)C(O)=C(C(=O)c3ccco3)C2c2cccc(OC)c2)s1 (stereo not drawn)	n	n	65	n	n
CCc1ccc[n+](-c2nc3ccccc3nc2C(=C=[N-])C#N)c1	n	n	578	n	n
CC(=O)NC(Cc1cc(C)ccc1C)C(=O)N1CCN(C(=O)c2ccc([N+](=O)[O-])cc2)CC1 (stereo not drawn)	54	n	n	n	n
Cc1ccc(S(=O)(=O)N2CC3(O)CN(C(=O)OC(C)C)N(C(=O)OC(C)C)CC3(OC(=O)NCC3CCCCC3)C2)cc1 (stereo not drawn)	x	x	n	n	x
CCc1noc(C)c1C(=O)N(C)CC(=O)Nc1ccc(Cl)c(Cl)c1	x	x	n	n	n
Cc1c(C)n(C)c2ccc(C(=O)NCCCN3CCCCC3C)cc12 (stereo not drawn)	n	n	n	n	n
COC(=O)[C@H](C(C)C)N1Cc2nnn(Cc3ccccc3)c2-c2cc(F)ccc2S1(=O)=O	x	x	x	n	x
CCC(O)(CC)C(=O)NN(C(=O)CCl)c1ccccc1	n	n	n	n	n
